Only some compounds are listed: those with a hit (about 15% of all), similar ones and a draw of the others.
ELG1 DNA repair: blocks ELG1-dependent DNA repair in HEK293T cells; AID 504467; Potency, µM (series often up to 46.1 µM), actives largely listed as inhibitors; HEK293T ELG1-luciferase reporter, luminescence, 16 h; DNA damage induced by 5-fluorouridine; actives 2.3% (n = 330,000); note: nearly all actives have a fitted effect of over 55% in size
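DMSO vehicle served as the neutral condition. Each well held 2,000 cells given 5-fluorouridine plus compound; after 16 hr at 37 °C/5% CO2, ONE-Glo was added and luciferase measured 30 min later.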
DT40 TDP1 CPT: growth inhibition of DT40 Tdp1-/-;hTDP1 cells with camptothecin (screen for TDP1 inhibitors); chicken DT40 Tdp1-/-;hTDP1 cells + 20 nM CPT, ATP luminescence, 48 h; Potency, µM (series often up to 46.2 µM), actives largely listed as inhibitors; actives 12% (n = 420,000); AID 686979; note: nearly all actives have a fitted effect of over 55% in size
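Cell growth measured by CellTiter-Glo luminescence after a minimum 48 h, 37 C compound exposure with 20 nM CPT in Tdp1-knockout DT40 cells stably expressing hTDP1, seeded 400/well; qHTS titration format.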
VP16 counter: counter-screen for ROR gamma inhibitors: Gal4-VP16 reporter; Drosophila S2 Gal4-VP16 UAS-luciferase, luminescence, 20 h; Potency, µM (doses to about 53.6 µM), actives largely listed as inhibitors; actives 3.5% (n = 310,000);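 note: Gal4-VP16 expression switched on by copper sulfate through the metallothionein promoter; nearly all actives have a fitted effect of over 50% in size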
RORg inh: ROR gamma (mouse) transcription inhibition. P51450. Drosophila S2 Gal4-RORgamma UAS-luciferase reporter, 20 h. Potency, µM (doses to about 53.6 µM), usual class: inhibitors. actives 5.4% (n = 310,000). AID 2551; note: nearly all actives have a fitted effect of over 60% in size
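Read-out: Photinus luciferase luminescence; inhibitors lower reporter signal. Insect Schneider cells with Gal4-ROR gamma fusion under metallothionein promoter, UAS reporter; 700 uM final copper sulfate induction, 20 hr, ambient temperature.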
ALOX12 inh: blocks human arachidonate 12S-lipoxygenase. purified 12hLO, xylenol orange hydroperoxide absorbance. Potency, µM (doses to about 108 µM), most hits filed as inhibitors. actives 1.1% (n = 580,000)
Target sequence (P18054 whole entry, looked up): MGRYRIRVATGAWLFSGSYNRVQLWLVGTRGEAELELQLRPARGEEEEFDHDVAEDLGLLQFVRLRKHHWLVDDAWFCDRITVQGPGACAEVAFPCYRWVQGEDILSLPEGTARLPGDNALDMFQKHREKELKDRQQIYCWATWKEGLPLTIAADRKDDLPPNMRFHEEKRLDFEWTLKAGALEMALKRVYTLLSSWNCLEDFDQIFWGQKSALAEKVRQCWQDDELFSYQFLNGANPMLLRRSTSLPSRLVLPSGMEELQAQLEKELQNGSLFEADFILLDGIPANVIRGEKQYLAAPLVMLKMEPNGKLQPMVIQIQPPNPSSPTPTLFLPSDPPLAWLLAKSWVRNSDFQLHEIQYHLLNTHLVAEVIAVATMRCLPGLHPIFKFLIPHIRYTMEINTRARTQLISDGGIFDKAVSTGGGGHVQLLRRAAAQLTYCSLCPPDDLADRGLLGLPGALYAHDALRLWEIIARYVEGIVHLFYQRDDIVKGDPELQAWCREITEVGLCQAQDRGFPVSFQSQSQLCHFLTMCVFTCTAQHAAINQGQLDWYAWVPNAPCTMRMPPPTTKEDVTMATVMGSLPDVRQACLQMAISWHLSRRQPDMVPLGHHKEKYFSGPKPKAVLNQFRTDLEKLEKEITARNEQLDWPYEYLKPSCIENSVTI
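Hydroperoxide product was detected by ferrous iron/xylenol orange as the 573 to 405 nm absorbance ratio. Arachidonic acid at 40 uM (final) was turned over for 30 min at room temperature by 150 nM human 12hLO, pH 7.0 Hepes buffer, after 15 min compound preincubation.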
TDP1 cell noCPT: qHTS for Inhibitors of human tyrosyl-DNA phosphodiesterase 1 (TDP1): qHTS in cells in absence of CPT; DT40 Tdp1-/- hTDP1 cells, no CPT, ATP luminescence, 48 h; Potency, µM (doses to about 46.2 µM), hits mostly inhibitors; actives 15% (n = 420,000); note: nearly all actives have a fitted effect of over 55% in size
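Chicken DT40 Tdp1-/- cells complemented with human TDP1, screened without camptothecin (DMSO vehicle only), 400 cells/well. Compounds pin-transferred, cells incubated at 37 °C for at least 48 hr. Growth read as ATP-dependent luminescence (CellTiter-Glo, 30 min at RT).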
Of the large screens only hits and unclear results are named; the others gave an inactive call. Calls come from the whole dose curve; as a rule, active = well fitted curve in the direction sought with a large enough effect; inconclusive = small, poorly fitted or top-dose-only effect, or another doubt; inactive = no such curve, though single readings can be large; an effect the other way counts as inactive or inconclusive.

O=S(=O)(NCCc1csc2nc(-c3ccccc3)nn12)c1ccc(Cl)s1	TDP1 cell noCPT inconclusive (no result: ELG1 DNA repair, VP16 counter, RORg inh)
O=C(NCc1ccccc1-n1ccnc1)C1CC(=O)N(Cc2cccnc2)C1 (stereo not drawn)	none (no result: ELG1 DNA repair, DT40 TDP1 CPT, VP16 counter, RORg inh, TDP1 cell noCPT)
Cc1c(CC(=O)NC2CCOCC2)c2c(n1CCc1ccccc1)CCCC2=O	none (no result: ELG1 DNA repair, DT40 TDP1 CPT, VP16 counter, RORg inh, TDP1 cell noCPT)
CCc1ccc(-n2c(=O)c3c4c(sc3n(CC(=O)c3ccc(Br)cc3)c2=O)CCC4)cc1	DT40 TDP1 CPT 5.8µM, TDP1 cell noCPT 3.66µM (no result: ELG1 DNA repair, VP16 counter, RORg inh)
C#CCSc1nnc(CSc2nc3ccccc3s2)n1-c1ccccc1	ELG1 DNA repair inconclusive, DT40 TDP1 CPT inconclusive, VP16 counter inconclusive, TDP1 cell noCPT 18µM
O=C(C1CC1)N(Cc1ccc2c(c1)CN(S(=O)(=O)c1ccc(F)c(F)c1)CCO2)c1ccccc1	none (no result: ELG1 DNA repair, DT40 TDP1 CPT, VP16 counter, RORg inh, TDP1 cell noCPT)
CS(=O)(=O)N1CCN(C(=O)CNc2cccc(F)c2)CC1	none (no result: ELG1 DNA repair, DT40 TDP1 CPT, VP16 counter, RORg inh, TDP1 cell noCPT)
COc1ccc(OCCOC(=O)c2ccc3nccnc3c2)cc1	none (no result: ELG1 DNA repair, DT40 TDP1 CPT, VP16 counter, RORg inh, TDP1 cell noCPT)
Cc1cc(/C=N/NC(=O)c2cccc(N(C)C)c2)c(C)n1-c1cc(C(=O)O)cc(C(=O)O)c1	ELG1 DNA repair inconclusive
COc1cc(OC)c(NC(=O)N2c3ccccc3CC2c2nc(C3CC3)no2)cc1Cl (stereo not drawn)	none (no result: ELG1 DNA repair, DT40 TDP1 CPT, VP16 counter, RORg inh, TDP1 cell noCPT)
CC(=O)c1ccc(N2CCN(C(=O)COc3ccc(F)cc3)CC2)c(F)c1	ELG1 DNA repair inconclusive, DT40 TDP1 CPT inconclusive, VP16 counter inconclusive, RORg inh inconclusive, TDP1 cell noCPT 16.4µM
Cc1cccc(-c2c3c(=O)n(C)c(=O)n(C)c3cn2C2CCCCC2)c1	ELG1 DNA repair inconclusive, DT40 TDP1 CPT inconclusive, TDP1 cell noCPT 16µM
CC1=NN(C(=O)c2ccc(Cn3cc(Br)c([N+](=O)[O-])n3)o2)C(O)(C(F)(F)F)C1 (stereo not drawn)	DT40 TDP1 CPT 3.3µM, VP16 counter 11µM, RORg inh 4.5µM, TDP1 cell noCPT 2.6µM
Cc1csc(-c2coc3cc(O)cc(C)c3c2=O)n1	ELG1 DNA repair inconclusive, DT40 TDP1 CPT 16µM, VP16 counter inconclusive, RORg inh inconclusive, TDP1 cell noCPT inconclusive
COc1ccc(-c2csc(Nc3ncccc3C)n2)cc1	ELG1 DNA repair inconclusive, DT40 TDP1 CPT inconclusive, RORg inh inconclusive, TDP1 cell noCPT inconclusive
COc1ccc(S(=O)(=O)N(C)CC(=O)Nc2cccc(C(C)=O)c2)cc1	ELG1 DNA repair inconclusive, DT40 TDP1 CPT inconclusive
COc1cc(OC)c(NS(=O)(=O)c2ccc3c(c2)NC(=O)CO3)cc1Cl	DT40 TDP1 CPT 18.4µM, RORg inh inconclusive, TDP1 cell noCPT inconclusive
O=C(Cn1cnc2ccccc2c1=O)N1CCN(Cc2ccc3c(c2)OCO3)CC1	ELG1 DNA repair inconclusive
Cc1cc(C)c2cc(CN(CCN(C)C)C(=O)Nc3ccccc3Cl)c(=O)[nH]c2c1	ELG1 DNA repair inconclusive, DT40 TDP1 CPT inconclusive, TDP1 cell noCPT 15µM
O=C(Cc1n[nH]c(=O)c2ccccc12)Nc1nc2c(s1)CCCC2	none (no result: ELG1 DNA repair, DT40 TDP1 CPT, VP16 counter, RORg inh, TDP1 cell noCPT)
O=[N+]([O-])c1cc(C(F)(F)F)cc([N+](=O)[O-])c1NN=C1CCCCC1	DT40 TDP1 CPT inconclusive, ALOX12 inh inconclusive, TDP1 cell noCPT 23.1µM
Nc1ccc(C(=O)n2c3ccccc3c3ccccc32)cc1	DT40 TDP1 CPT 1.84µM, TDP1 cell noCPT 2.31µM
Cc1ccc2cc(CN(CC3CCCO3)C(=S)NCc3ccco3)c(=O)[nH]c2c1 (stereo not drawn)	ELG1 DNA repair inconclusive
O=C1NN(c2ccccc2)C(=O)/C1=C/c1ccc(Sc2ccc(Cl)cc2)o1	DT40 TDP1 CPT inconclusive, ALOX12 inh 16µM, TDP1 cell noCPT 21µM
CC(C)C1C(=O)N(Cc2cn(CCC3OCCO3)nn2)CCS(=O)(=O)N1Cc1ccc(-c2ccc(F)nc2)cc1 (stereo not drawn)	DT40 TDP1 CPT inconclusive, ALOX12 inh inconclusive, TDP1 cell noCPT 16µM (no result: ELG1 DNA repair, VP16 counter, RORg inh)
CSC1=N/C(=C\c2ccc(-c3ccc(Cl)cc3)o2)C(=O)S1	ALOX12 inh 25µM (no result: ELG1 DNA repair, DT40 TDP1 CPT, VP16 counter, RORg inh, TDP1 cell noCPT)
CC1Cc2cc(S(=O)(=O)N3CCC(C(=O)N(C)Cc4ccccc4)CC3)ccc2N1C(=O)C1CC1 (stereo not drawn)	ELG1 DNA repair 20.6µM, DT40 TDP1 CPT inconclusive, TDP1 cell noCPT inconclusive
CC(C)(C)OC(=O)N1Cc2ccccc2C[C@H]1C(=O)Nc1ccc2c(c1)OCO2	none (no result: ELG1 DNA repair, DT40 TDP1 CPT, VP16 counter, RORg inh, TDP1 cell noCPT)
O=C(Cc1cccc2ccccc12)Nc1nnc(-c2cccc([N+](=O)[O-])c2)s1	DT40 TDP1 CPT inconclusive
